Screens from PubChem BioAssay.
In the library only some 9.2% were active in any assay of this set; here they are far more common.
Rab9 promoter act = activates the Rab9 promoter; Huh7 Rab9 promoter-luciferase reporter, luminescence, 24 h; Potency, µM (series often up to 9.22 µM), inactives show top-dose activation, negative = inhibition, most hits filed as activators; 320,000 compounds, 2.8% hits; AID 485297; note: % of control where 0% means no effect; nearly all actives have a fitted effect of over 60% in size
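Steps: seed 1500 Huh7 Rab9-luc cells per well, rest 2 h at 37 °C; add compound in DMSO; incubate 24 h; add luciferase reagent, 10 min ambient; read luminescence.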
ELG1 DNA repair = inhibitors of ELG1-dependent DNA repair in HEK293T cells; Potency, µM (doses to about 46.1 µM), without a hit: top-dose activity change, negative = inhibition, usual class: inhibitors; 330,000 compounds, 2.3% hits; AID 504467; HEK293T ELG1-luciferase reporter, luminescence, 16 h; DNA damage induced by 5-fluorouridine; note: % is set by controls: 0 for no effect and ±100 for the full control effect; nearly all actives have a fitted effect of over 55% in size
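Overnight (16 hr) co-exposure of 2,000 cells/well to 5-fluorouridine and compound at 37 °C preceded detection. Luciferase was quantified via ONE-Glo luminescence; loss of signal denotes inhibition.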
SMN2 splice enh = SMN2 splice variant enhancement; Potency, µM (doses to about 46.1 µM), without a hit: top-dose activity change, positive = activation, usual class: activators; HEK293 SMN2-luciferase splicing reporter, luminescence, 30-36 h; 210,000 compounds, 2.8% hits; note: % of control where 0% means no effect; nearly all actives have a fitted effect of over 55% in size
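HEK293 cells carry an SMN2 minigene-luciferase reporter in which exon 7 inclusion puts luciferase in frame. Cells were seeded at 2000 cells/well, attached for 10-12 hours, then exposed to compounds for 30-36 hours at 37C before ONE-Glo luminescence.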
FLuc counter = inhibits or activates purified firefly luciferase, miR-21 counter-screen; Potency, µM (top dose mostly 57.5 µM), for the others: at the top dose activity change, negative = inhibition, usual class: inhibitors; P08659; purified FLuc, Km substrates, luminescence inhibition; 360,000 compounds, 6.9% hits;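 note: plate controls were vehicle for no effect and reference inhibitor for full effect; nearly all actives have a fitted effect of over 55% in size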
Target sequence (P08659 whole entry, looked up): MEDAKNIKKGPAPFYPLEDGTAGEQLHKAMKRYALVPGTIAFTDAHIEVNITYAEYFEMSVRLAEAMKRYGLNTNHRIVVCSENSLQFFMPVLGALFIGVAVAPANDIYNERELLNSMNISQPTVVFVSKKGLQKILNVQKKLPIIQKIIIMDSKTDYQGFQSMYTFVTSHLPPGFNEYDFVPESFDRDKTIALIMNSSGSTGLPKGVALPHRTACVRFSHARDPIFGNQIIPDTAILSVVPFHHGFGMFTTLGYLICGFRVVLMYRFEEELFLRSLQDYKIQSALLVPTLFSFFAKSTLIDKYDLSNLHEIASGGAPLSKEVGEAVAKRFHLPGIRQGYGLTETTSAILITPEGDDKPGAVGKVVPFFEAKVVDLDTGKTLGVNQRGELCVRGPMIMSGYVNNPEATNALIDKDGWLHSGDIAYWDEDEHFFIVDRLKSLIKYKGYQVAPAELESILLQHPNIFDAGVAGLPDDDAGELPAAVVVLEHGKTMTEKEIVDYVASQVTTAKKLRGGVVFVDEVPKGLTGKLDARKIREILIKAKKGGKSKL
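Biochemical qHTS of compounds, final roughly 60 µM downward over six points, against 10 nM purified firefly luciferase using Km concentrations of substrates (10 uM D-luciferin, 10 uM ATP) in Tris acetate pH 7.5 buffer; luminescence output.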
ELG1 genotox = inducers of genotoxicity in HEK293T ELG1-luciferase cells | HEK293T ELG1-luciferase reporter, luminescence, 16 h | Potency, µM (titrated, usually from 46 µM), without a hit: top-dose activity change, positive = activation, most hits filed as activators | 330,000 compounds, 1.3% hits; note: % of control where 0% means no effect; nearly all actives have a fitted effect of over 60% in size
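Screening used a luciferase reporter fused to human ELG1 in HEK293T cells. Luminescence was read on a CCD plate imager after 16 hr exposure and 30 min ONE-Glo incubation.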
NPC1 prom act = activators of NPC1 promoter; Huh7 NPC1 promoter luciferase reporter, 24 h; Potency, µM (top dose mostly 9.22 µM), for the others: top-dose activation, hits mostly activators; 320,000 compounds, 2.4% hits; AID 485313; note: % of control where 0% means no effect; nearly all actives have a fitted effect of over 60% in size
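NPC1 promoter–luciferase Huh7 cells; 24 h compound; luminescence.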
* marks the source's active call; other numbers are inactive results; ? = inconclusive; . = no result given; [ ] = dose if it differs, or a comment. Calls come from the whole dose curve; as a rule, active = well fitted curve in the direction sought with a large enough effect; inconclusive = small, poorly fitted or top-dose-only effect, or another doubt; inactive = no such curve, though single readings can be large; an effect the other way counts as inactive or inconclusive. Potency is the fitted concentration of half-maximal effect.

SMILES | Rab9 promoter act | ELG1 DNA repair | SMN2 splice enh | FLuc counter | ELG1 genotox | NPC1 prom act
Oc1cccc(C(Nc2ccccn2)c2ccc3cccnc3c2O)c1Cl (centres undefined) | . | . | -8% | -10% | . | .
COc1cc(OC)c(NC(=O)c2oc3ccc4c(c3c2C)C(=O)CC(C)(C)O4)cc1Cl | . | . | . | 5.4µM* | . | .
Cc1c(C(=O)NCCN(C)C)oc2ccc(S(=O)(=O)N3CCC4(CC3)OCCO4)cc12 | -3% | 15% | . | 0% | 5% | 0%
Cc1cc(C(=O)CSc2nn3c(=O)c(C(C)(C)C)nnc3s2)c(C)n1C1CC1 | 0% | -1% | -6% | -19% | -4% | -3%
O=C(Nc1ccc([N+](=O)[O-])cn1)c1ccc2c(c1)OCO2 | 1.6µM* | ? | ? | -6% | 14% | ?
N#C/C(=N/Nc1ccc(OC(F)(F)F)cc1)C(N)=S | -36% | ? | . | 11µM* | -3% | -25%
CCOc1ccc(NC(=O)c2ccc3c(c2)OCCO3)cc1S(=O)(=O)N(CC)CC | -1% | -19% | . | . | -4% | 0%
O=C(Nc1cc(Cl)ccc1Cl)c1ccc2c(c1)N(Cc1cccc(Cl)c1)C(=O)c1ccccc1S2=O (centres undefined) | . | . | . | -1% | . | .
C/C(=N\OC(=O)c1ccc(F)cc1)c1sc(-c2ccccc2)nc1C | 1.6µM* | ? | 20µM* | 5% | ? | 2µM*
CC(C)(C)c1ccc(C(=O)CC(=O)c2cc(Cl)ccc2O)cc1 | -2% | 1% | -88% | -5% | ? | 23%
Cc1cc(C(=O)COC(=O)c2ccccc2Br)c(C)n1CC1CCCO1 (centres undefined) | -34% | ? | . | 0.11µM* | ? | -30%
Cc1cc(C)c2nc(NC(=O)c3cc(C)on3)sc2c1 | -1% | ? | -9% | ? | 15% | -5%
Cn1c(=O)c2c(nc(NCc3ccco3)n2Cc2ccccc2Cl)n(C)c1=O | -4% | ? | -41% | 3%[2.3 µM] | 1% | 0%
COc1ccc(CN(C)C(C)C(=O)Nc2ccc([N+](=O)[O-])cc2Cl)cc1OC (centres undefined) | -10% | 9.2µM* | -66% | -1% | 0% | -1%
O=C(N/N=C/c1cccc(Oc2ccccc2)c1)c1ccncc1 | 14% | 2% | ? | ? | -3% | 1%
CCCC(=O)OC1CC(C)N(C(=O)c2ccccc2)c2ccc(C)cc21 (centres undefined) | 0% | ? | -87% | 1% | 3% | -8%
O=C(CCc1nnc(CCCc2ccccc2)o1)NC(C1CC1)C1CC1 | 2.8µM* | ? | 14µM* | 12µM* | 21µM* | ?
COC(=O)C1CCCCN1C(=O)c1cc(COc2cccc3cccnc23)on1 (centres undefined) | -1% | -4% | . | 0% | -6% | -4%
CC1CCCC(C)N1C(=O)/C=C/c1ccc(S(=O)(=O)N2CCOCC2)cc1 (centres undefined) | -1% | 13µM* | . | -1% | -6% | -3%
Cc1ccn2c(NC3CCCC3)c(-c3ccsc3)nc2c1 | -7% | ? | -30% | 24µM* | -6% | 1%
C/C(=N\NC(=O)c1cc(C)oc1C)c1ccc2c(c1)OCO2 | ? | ? | 12% | ? | 11% | 18%
CCC(C)(C)n1nnnc1CN1CCN(C(c2ccccc2)c2ccccc2)CC1 | -1% | 21µM* | -30% | -2% | -13% | -4%
CC(=O)c1ccc(NC(=O)CCn2cccn2)cc1 | . | . | . | 2% | . | .
Nc1nc2ccc([N+](=O)[O-])cc2[nH]1 | -1% | 0% | . | 0% | -11% | -4%
Cc1nc(C(C)NC(=O)CCc2nnc(CCCc3ccccc3)o2)c(C)s1 (centres undefined) | 2.8µM* | ? | 16µM* | 15µM* | ? | ?
SMILES | Rab9 promoter act | ELG1 DNA repair | SMN2 splice enh | FLuc counter | ELG1 genotox | NPC1 prom act
COc1ccccc1-n1c(=S)[nH]c2c(sc(=S)n2-c2ccccc2C)c1=O | 0% | -5% | -27% | ? | 27% | -2%
CCCCOc1ccc(/C=C2/Sc3ccccc3C2=O)cc1 | 28% | ? | 16µM* | 3.4µM* | 8% | 3%
O=C(/C=C/c1ccc(S(=O)(=O)N2CCOCC2)cc1)N1CCN(c2ccccc2)CC1 | -11% | ? | -13% | -2% | -9% | -19%
CCCC1CCc2c(sc(N)c2C(N)=O)C1 (centres undefined) | 0% | -2% | 7% | -17% | -2% | -2%
Cc1cccc(OCC(=O)NNc2c3ccccc3nc3ccccc23)c1 | -22% | 15µM* | -59% | ? | 0% | -29%
CCCNC(=O)NNC(=O)c1cc(-c2ccc3c(c2)OCO3)nc2ccccc12 | -7% | 14% | . | 13µM* | 0% | 1%
COc1cccc(OCCCOc2ccc([N+](=O)[O-])cc2Cl)c1 | -1% | 2% | -19% | ? | -2% | -2%
CCCCCCCNC(=O)c1ccc(N2CCC3(CC2)OCCO3)c([N+](=O)[O-])c1 | 1% | 18µM* | -34% | 2% | -6% | -1%
Cc1ccc2nc(-c3ccc(NC(=O)c4ccc(S(C)(=O)=O)cc4)cc3)sc2c1 | . | . | . | 2% | . | .
CC(=O)c1ccc(NC(=O)NCc2ccc(F)cc2)cc1 | -4% | -13% | 8% | 3% | 2% | -1%
O=c1[nH]c(=O)n(C2CCCO2)cc1Br (centres undefined) | -4% | 13% | 35µM* | 4% | -5% | 2%
Cc1cccc(NC(=S)NCc2ccc3c(c2)cc(C)n3C)c1C | 1% | 26µM* | -17% | -6% | -5% | 3%
CNc1nnc(SCC(=O)c2cc(C)n(C3CC3)c2C)s1 | 3.5µM* | ? | . | . | ? | ?
Clc1ccc(/C=N\Nc2ccccc2)cc1 | 17% | 1% | . | 17µM* | ? | 9%
Cc1cc(C)c2c(N)c(C(=O)c3ccccc3Cl)sc2n1 | -6% | -27% | . | -1% | -11% | 0%
CS(=O)(=O)N1CCN(c2ccccc2NC(=O)c2cc(Br)ccc2Cl)CC1 | -2% | ? | -11% | -1% | -12% | 0%
CN(Cc1ccccc1)C(=O)c1cc2cc(F)ccc2[nH]1 | -1% | 8% | . | -24% | 3% | 0%
COc1ccc(N/C=C2/CCCCC2=O)cc1 | ? | ? | 42% | 15µM* | 3% | ?
Cc1[nH]n(-c2ccccc2)c(=O)c1N=Nc1ccc2c(c1)OCCO2 | 4µM* | ? | 18µM* | 6µM* | ? | ?
